Among the data in the OligoGym collection are sensor-assay potency score (higher = more potent) values, retold here.
Also: reference of the scale not given here.

The first experiment addresses INF2. Put plainly: pooled miR-30 sensor sort-seq; sequence = guide strand. Conditions: shRNA.
TTGCATTTTGATTAAACCTTGC yielded a sensor-assay potency score (higher = more potent) of -0.249. Turning to TTCAGCAATGTGCTGATCTTGA, the sensor-assay potency score (higher = more potent) is -0.209.

On to TTTTGATTAAACCTTGCTGGGC, for which the sensor-assay potency score (higher = more potent) is -0.764. TTTCAGGATGCTCTCACTCTGG: the sensor-assay potency score (higher = more potent) is -0.623. Same read-out and setting: the result for TAGCTCAAACACCTGCTTCTTC reads -0.118. For the sequence TAGAGTTGTGCTCACGTGCCAC, the sensor-assay potency score (higher = more potent) was -0.638. Sequence TTCATGACAATGCTGAAGCGGT registered a sensor-assay potency score (higher = more potent) of -0.245.

For another experiment, the target named is INO80B. Described as above. Conditions: shRNA.
With TTCTTGTGCACTCCATGGCCAT, the sensor-assay potency score (higher = more potent) was -1.62. As for TTACTGTCTTCATCCAGCCAGG, the sensor-assay potency score (higher = more potent) was -0.737. Still for that read-out and setting: the result for ATTATCCACAACCATAAGGGGA reads -1.17; that for ATTACTGTCTTCATCCAGCCAG, -0.0733; that for TTATCCACAACCATAAGGGGAG, -0.805. As to TTGAGTTTGAGCTGAGGCTTGG, the sensor-assay potency score (higher = more potent) is -0.366.

Regarding TCTGGGATCACAGTGAAGGTAG, the sensor-assay potency score (higher = more potent) is 0.138. For TAACCCTCCTGATAGGTCCCGA, the sensor-assay potency score (higher = more potent) is -0.336. For TTCCTGATGGTGTTTCTTCTTG, the sensor-assay potency score (higher = more potent) is -0.564. TTGTGTTTCTTCTTGTGCTTCT showed a sensor-assay potency score (higher = more potent) of 0.567.

The sequence TTTGAGTTTGAGCTGAGGCTTG came in with a sensor-assay potency score (higher = more potent) of -0.36.

TTTTCTTGTGCACTCCATGGCC showed a sensor-assay potency score (higher = more potent) of -0.4.

Another experiment deals with INO80C. The description is as above. Conditions: shRNA.
Turning to TGAAACATCAGAATACTTCTTA, the sensor-assay potency score (higher = more potent) was found to be 1.15. As for TATAATTTAATTCAGCAGGAAA, the sensor-assay potency score (higher = more potent) was -1.3.

Sequence TTGCTGTTCCGGACTATTCCGG returned a sensor-assay potency score (higher = more potent) of -0.701.

Take TTCAATGGTGCTGAACCGCAGT: the sensor-assay potency score (higher = more potent) was -0.122.

TTTACTTGAGGCAACAACTGAA gave a sensor-assay potency score (higher = more potent) of 0.108.

ATTTGTTTCAGGTTCTTCCAGG returned a sensor-assay potency score (higher = more potent) of -0.776.

For TTGGAGGGAAAACACACACTAA, the sensor-assay potency score (higher = more potent) was -1.27.

The sequence TGTAGTTGGCAAGCAGACCTGA yielded a sensor-assay potency score (higher = more potent) of -0.0597. The same measure, in the same setting: to TTCTGTTCTTCTTGCCAGCTAC belongs -0.723; to TTTTGAAACAGCTTTCCACTTC, 0.164; to TACTGAAGTAGTTAGGATCGTT, 0.332. Turning to TTACTTGAGGCAACAACTGAAG, the sensor-assay potency score (higher = more potent) is -0.863.

Another experiment concerns the target INPP5F. Described as above. The settings on record: shRNA.
TTACTTTATCAACTTCATCATC displayed a sensor-assay potency score (higher = more potent) of -1.34. Turning to TACCAAGTTAATAATAACCTGT, the sensor-assay potency score (higher = more potent) was -0.241. Take TTCTTTGTATCTGTAGTGCAGT: the sensor-assay potency score (higher = more potent) is -0.359. On the same count and under the same terms, the result for TTGGGTAATACTAGCAACCTGG reads -0.472; that for TAGACTTAGTCGTTGATACTGG, -0.136; that for TTAGTGTCTGAACATTCTCAAA, -1.6. For TAATCTTCTCTCTTCCTGCCTG, the sensor-assay potency score (higher = more potent) amounted to 0.168. Still for that read-out and setting: the result for TTCGTTTATAGCGCATTCCTGC reads -0.611. In turn, TTCCTTTTCACTTCTGTCCAGC came in with a sensor-assay potency score (higher = more potent) of -0.59.
